Laboratory results as given in PubChem BioAssay AID1159580 (chemical genetic matrix, 2015).
The whole screen tested about 5,500 compounds, of which about 2,000 (36%) were called active. Inconclusive results (about 18%) are left out. Rule as the data show it: active = normalized growth mostly below about 0.91 (no sharp cut-off); inconclusive = no clear call, values can overlap the other calls; inactive = mostly above about 0.92. The list shows a part of the results.

Assay: chemical genetic growth profiling, strain panel (AID 1159580);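 also: tested at 20 µM; growth read once vehicle control cultures reached saturation at 30 °C; 1 = growth at the plate median or of vehicle wells; lower values mean less growth of the strain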
Settings: growth OD

Measured: normalized growth

Cc1cccc(C)c1NC(=O)C1CCCCN1C (configuration not stated)
inactive: S. cerevisiae deletion strains, locus YJR075W, strain HOC1, hits give low values 1 | S. cerevisiae deletion strains, locus YKL009W, strain mrt4, hits give low values 1.04 | S. cerevisiae deletion strains, locus YKL068W, hits give low values 0.999 | S. cerevisiae deletion strains, locus YKL085W, strain MDH1 (second series), hits give low values 1 | S. cerevisiae deletion strains, locus YKL085W, strain MDH1, hits give low values 1 | S. cerevisiae deletion strains, locus YKL160W, strain elf1, hits give low values 0.994 | S. cerevisiae deletion strains, locus YKL190W, strain CNB1, hits give low values 0.982 | S. cerevisiae deletion strains, locus YKR001C, strain vps1, hits give low values 1.01 | S. cerevisiae deletion strains, locus YKR026C, strain gcn3, hits give low values 0.979 | S. cerevisiae deletion strains, locus YKR091W, strain srl3, hits give low values 0.994 | S. cerevisiae deletion strains, locus YLL001W, strain dnm1, hits give low values 0.99 | S. cerevisiae deletion strains, locus YLL026W, hits give low values 0.991 | S. cerevisiae deletion strains, locus YLL041C, strain sdh2, hits give low values 1 | S. cerevisiae deletion strains, locus YLR027C, strain aat2, hits give low values 0.992 | S. cerevisiae deletion strains, locus YLR039C, strain RIC1, hits give low values 1.01 | S. cerevisiae deletion strains, locus YLR058C, strain SHM2, hits give low values 1 | S. cerevisiae deletion strains, locus YLR102C, strain apc9, hits give low values 1.02 | S. cerevisiae deletion strains, locus YLR113W, strain HOG1, hits give low values 1.01 | S. cerevisiae deletion strains, locus YLR221C, strain rsa3, hits give low values 0.996 | S. cerevisiae deletion strains, locus YLR258W, strain gsy2, hits give low values 0.991 | S. cerevisiae deletion strains, locus YLR262C, strain YPT6 (second series), hits give low values 0.986 | S. cerevisiae deletion strains, locus YLR262C, strain YPT6, hits give low values 0.996 | S. cerevisiae deletion strains, locus YLR268W, strain sec22, hits give low values 1.02 | S. cerevisiae deletion strains, locus YLR320W, strain mms22, hits give low values 0.976 | S. cerevisiae deletion strains, locus YLR330W, strain CHS5, hits give low values 1.01 | S. cerevisiae deletion strains, locus YLR342W, strain FKS1 (second series), hits give low values 1.03 | S. cerevisiae deletion strains, locus YLR342W, strain FKS1, hits give low values 0.992 | S. cerevisiae deletion strains, locus YLR357W, strain rsc2, hits give low values 0.972 | S. cerevisiae deletion strains, locus YLR370C, strain arc18, hits give low values 0.978 | S. cerevisiae deletion strains, locus YLR371W, strain rom2, hits give low values 1.02 | S. cerevisiae deletion strains, locus YLR384C, strain iki3, hits give low values 0.985 | S. cerevisiae deletion strains, locus YLR418C, strain cdc73, hits give low values 1.03 | S. cerevisiae deletion strains, locus YML016C, strain PPZ1, hits give low values 1 | S. cerevisiae deletion strains, locus YML032C, strain rad52, hits give low values 0.998 | S. cerevisiae deletion strains, locus YML120C, strain ndi1, hits give low values 0.987 | S. cerevisiae deletion strains, locus YML124C, strain tub3, hits give low values 1.02 | S. cerevisiae deletion strains, locus YMR058W, strain fet3, hits give low values 0.988 | S. cerevisiae deletion strains, locus YMR078C, strain ctf18, hits give low values 1.01 | S. cerevisiae deletion strains, locus YMR125W, strain sto1, hits give low values 0.98 | S. cerevisiae deletion strains, locus YMR129W, hits give low values 0.995 | S. cerevisiae deletion strains, locus YMR205C, strain PFK2, hits give low values 0.976 | S. cerevisiae deletion strains, locus YMR223W, strain ubp8, hits give low values 0.998 | S. cerevisiae deletion strains, locus YMR231W, strain pep5, hits give low values 0.985 | S. cerevisiae deletion strains, locus YMR263W, strain SAP30, hits give low values 0.997 | S. cerevisiae deletion strains, locus YMR307W, strain GAS1, hits give low values 0.985 | S. cerevisiae deletion strains, locus YNL067W, strain RPL9B, hits give low values 0.996 | S. cerevisiae deletion strains, locus YNL071W, strain lat1, hits give low values 0.989 | S. cerevisiae deletion strains, locus YNL128W, strain TEP1, hits give low values 1.01 | S. cerevisiae deletion strains, locus YNL153C, strain GIM3, hits give low values 1.01 | S. cerevisiae deletion strains, locus YNL183C, strain NPR1, hits give low values 0.963 | S. cerevisiae deletion strains, locus YNL209W, strain ssb2, hits give low values 0.987 | S. cerevisiae deletion strains, locus YNL233W, strain BNI4, hits give low values 1.01 | S. cerevisiae deletion strains, locus YNL248C, strain rpa49, hits give low values 0.976 | S. cerevisiae deletion strains, locus YNL250W, strain rad50, hits give low values 0.999 | S. cerevisiae deletion strains, locus YNL271C, strain bni1, hits give low values 1.01 | S. cerevisiae deletion strains, locus YNL298W, strain CLA4, hits give low values 1.01 | S. cerevisiae deletion strains, locus YNL307C, strain MCK1, hits give low values 1.02 | S. cerevisiae deletion strains, locus YNL322C, strain KRE1 (second series), hits give low values 0.966 | S. cerevisiae deletion strains, locus YNL322C, strain KRE1, hits give low values 1.01 | S. cerevisiae deletion strains, locus YNR049C, strain mso1, hits give low values 0.99 | S. cerevisiae deletion strains, locus YNR052C, strain pop2, hits give low values 1 | S. cerevisiae deletion strains, locus YOL006C, strain TOP1, hits give low values 1.02 | S. cerevisiae deletion strains, locus YOL012C, strain htz1 0.844 | S. cerevisiae deletion strains, locus YOL147C, strain pex11, hits give low values 1.01 | S. cerevisiae deletion strains, locus YOR001W, strain rrp6, hits give low values 0.974 | S. cerevisiae deletion strains, locus YOR061W, strain CKA2, hits give low values 1 | S. cerevisiae deletion strains, locus YOR069W, strain VPS5, hits give low values 0.999 | S. cerevisiae deletion strains, locus YOR070C, strain gyp1, hits give low values 0.991 | S. cerevisiae deletion strains, locus YOR080W, strain dia2, hits give low values 0.981 | S. cerevisiae deletion strains, locus YOR083W, strain WHI5, hits give low values 0.989 | S. cerevisiae deletion strains, locus YOR106W, strain vam3, hits give low values 1.01 | S. cerevisiae deletion strains, locus YOR136W, strain idh2, hits give low values 1.02 | S. cerevisiae deletion strains, locus YOR144C, strain elg1, hits give low values 1.01 | S. cerevisiae deletion strains, locus YOR184W, strain ser1, hits give low values 1.02 | S. cerevisiae deletion strains, locus YOR231W, strain MKK1, hits give low values 1.03 | S. cerevisiae deletion strains, locus YOR265W, strain rbl2, hits give low values 1 | S. cerevisiae deletion strains, locus YOR270C, strain vph1, hits give low values 0.981 | S. cerevisiae deletion strains, locus YOR290C, strain snf2, hits give low values 0.999 | S. cerevisiae deletion strains, locus YOR316C, strain cot1, hits give low values 1.01 | S. cerevisiae deletion strains, locus YPL051W, strain arl3, hits give low values 0.993 | S. cerevisiae deletion strains, locus YPL055C, strain LGE1, hits give low values 0.992 | S. cerevisiae deletion strains, locus YPL078C, strain atp4, hits give low values 0.997 | S. cerevisiae deletion strains, locus YPL106C, strain sse1, hits give low values 0.98 | S. cerevisiae deletion strains, locus YPL240C, strain hsp82, hits give low values 1 | S. cerevisiae deletion strains, locus YPL241C, strain CIN2, hits give low values 0.999 | S. cerevisiae deletion strains, locus YPL256C, strain CLN2, hits give low values 1.01 | S. cerevisiae deletion strains, locus YPR119W, strain clb2, hits give low values 1.02 | S. cerevisiae deletion strains, locus YPR141C, strain kar3, hits give low values 1.01 | S. cerevisiae deletion strains, locus YPR163C, strain tif3, hits give low values 1.02 | S. cerevisiae deletion strains, locus YPR167C, strain met16, hits give low values 1.01 | S. cerevisiae deletion strains, strain wtn01, hits give low values 1.01 | S. cerevisiae strains, strain wild type, hits give low values 0.992
